Screening data deposited in PubChem BioAssay by National Center for Advancing Translational Sciences (NCATS).
Only some compounds are listed: those with a hit (about 1.1% of all), similar ones and a draw of the others.
PTAP TSG101 blk – blocks PTAP/TSG101 interaction to inhibit HIV-1 budding; Q99816; Fluorescence polarization, FITC-PTAP peptide / Tsg101 binding; Potency, µM (series often up to 115 µM), for the others: at the highest dose activity change, negative = inhibition, hits mostly inhibitors; 340,000 tested, under 10 active; AID 493005; active means well fitted inhibition curve with a large enough effect in the main read-out, with a control signal flat, not every such curve was filed as active; inconclusive means small, poorly fitted or top-dose-only effect, or effect the other way, or a change in a side signal; inactive means no such curve, though single readings can be large or run the other way; further: % of control where 0% means no effect
Target sequence (Q99816 whole entry, looked up): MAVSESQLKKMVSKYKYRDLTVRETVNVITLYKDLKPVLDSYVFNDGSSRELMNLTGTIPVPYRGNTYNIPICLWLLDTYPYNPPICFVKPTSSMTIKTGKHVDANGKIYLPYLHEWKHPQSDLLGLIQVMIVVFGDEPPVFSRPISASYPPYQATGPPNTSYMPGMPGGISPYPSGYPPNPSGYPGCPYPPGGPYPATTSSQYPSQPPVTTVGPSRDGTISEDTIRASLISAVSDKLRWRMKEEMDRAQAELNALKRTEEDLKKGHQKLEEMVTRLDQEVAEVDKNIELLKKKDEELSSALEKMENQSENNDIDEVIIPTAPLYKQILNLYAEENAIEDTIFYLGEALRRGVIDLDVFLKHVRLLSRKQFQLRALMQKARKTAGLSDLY
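Fluorescence anisotropy tracks displacement of a FITC-tagged PTAP peptide (50 nM) from the Tsg101 binding domain (10 uM), following a 20 min room-temperature incubation at pH 7.5.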
12-LOX inh – blocks human arachidonate 12S-lipoxygenase. purified 12hLO, xylenol orange hydroperoxide absorbance. Potency, µM (highest dose often 108 µM), without a hit: at the highest dose activity change, negative = inhibition, actives largely listed as inhibitors. hit rate 1.1% among 580,000. AID 1671190; further: on the % scale 0 is the no-effect control and ±100 the full control effect
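Purified human 12hLO (150 nM final) in 25 mM Hepes, 0.01% Triton X-100, pH 7.0 was preincubated 15 min at room temperature with compound. Then 40 uM arachidonic acid was added, 30 min. Hydroperoxide was read by Fe-XO absorbance ratio 573/405 nm.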
Eya2 inh – Eya2 (human) phosphatase inhibition. O00167. recombinant Eya2, OMFP fluorescence dephosphorylation (OMFP is methylfluorescein phosphate). Potency, µM (doses to about 76.9 µM), without a hit: at the top dose activity, negative = inhibition, usual class: inhibitors. hit rate 0.006% among 330,000; further: on the % scale 0 is the no-effect control and ±100 the full control effect
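Eya2 protein (added as 0.2 uM solution) was preincubated with compound for 10 min at ambient temperature in 50 mM HEPES pH 7.5, 50 mM NaCl, 5 uM MgCl2, 0.05% BSA, 1 mM DTT. OMFP (added at 50 uM) then reacted 10 min; fluorescence read at 485/525 nm.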
USP2a inh – inhibitors of human ubiquitin-specific protease USP2a. O75604. USP2 core, Ub-CHOP2 coupled fluorogenic reporter, 485/531. Potency, µM (highest dose often 38.3 µM), for the others: top-dose activity change, negative = inhibition, most hits filed as inhibitors. hit rate 0.01% among 330,000. AID 463254;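 further: plate controls were DMSO wells for no effect and full inhibition by NEM control for full effect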
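Deubiquitinase activity read as fluorescence (485/531 nm) after Ub-CHOP2 cleavage activates the enterokinase reporter on its substrate; USP2 core 10nM, Ub-CHOP2 and substrate 25nM each, 30min compound preincubation then 60min RT; data normalized to NEM, curves fitted.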
* marks the source's active call; other numbers are inactive results; ? = inconclusive; . = not tested or not shown; ! = not active in a repeat; [ ] = another dose, or the depositor's remark. Unless noted, the call rests on the fitted dose curve; in most records, active means well fitted curve in the direction sought with a large enough effect; inconclusive means small, poorly fitted or top-dose-only effect, or another doubt; inactive means no such curve, though single readings can be large; an effect the other way counts as inactive or inconclusive. Potency means the concentration at half of the fitted maximal effect.

SMILES | PTAP TSG101 blk | 12-LOX inh | Eya2 inh | USP2a inh
Cc1ccnc(NC(=S)NC(=O)/C=C/c2ccco2)c1 | 0% | -23% | 6% | -1%
N#Cc1ccc(-c2nc3ccc(Cl)cn3c2Cc2cccc(Cl)c2)cc1 | . | 35µM* | . | .
O=C(NCc1ccc(OCC(F)(F)F)cc1)c1ccc(S(=O)(=O)N2CCOCC2)cc1 | . | 12% | . | .
C/C(=N\NC(=S)NCc1ccccc1)c1cccc(Br)c1 | -1% | 32µM* | 11% | -2%
O=C(CCN1CCN(CCO)CC1)Nc1ccc(C2CCCC2)cc1 | -1% | 45µM* | 4% | 2%
Cc1cc(C)nc(NS(=O)(=O)c2ccc(NC(=O)c3cc(-c4ccccc4)nc4ccccc34)cc2)n1 | 0% | 0% | -3% | -11%
CN(Cc1ccccc1C(F)(F)F)C(=O)c1cccc(Cl)c1 | . | -1%[176 µM] | . | .
O=C(CSc1ccc2ccccc2n1)NCCc1ccc(F)cc1 | . | -23% | . | .
COc1ccc2[nH]cc(CCNc3cc(-c4cccnc4)ncn3)c2c1 | . | 32µM* | . | .
Cc1ccc(-c2cc(NC(=O)C(C)C)c(=O)n(CC(=O)Nc3cccc(C(F)(F)F)c3)n2)cc1 | . | -19% | . | .
CCNc1oc(/C=C/c2cccc(OC)c2)nc1C#N | . | 45µM* | . | .
O=C(NN=Cc1ccc(F)cc1)c1cccc(S(=O)(=O)N2CCCC2)c1 | -2% | 16µM* | -3% | 4%
CN(C)/C=C/C(=O)c1cnc(-c2cccc(Cl)c2)s1 | -5% | 32µM* | 8% | -2%
Cc1ccccc1NC(=O)c1sc2c(c1C)C(c1ccsc1)CC(=O)N2 (stereo unspecified) | . | -28% | . | .
COc1ccc(-c2cc(C(=O)O)c3ccccc3n2)c(OC)c1 | -1% | ? | 1% | 1%
COc1ccc(-c2cc(N3CCN(C(=O)c4ccc(C)cc4C)CC3)n[nH]2)cc1 | . | -11% | . | .
COc1ccc(/C=C2/C(=O)ON=C2C)cc1Br | 0% | ? | 1% | 3%
COc1ccc(N2C(=O)CS(=O)C(c3ccccc3)C2=O)cc1 (stereo unspecified) | 0% | ? | 10% | -3%
CCOC(=O)c1c(N)sc(N)c1C(=O)OCC | -1% | 50µM* | 6% | 0%
O=S(=O)(NNc1ccc(Cl)nn1)c1ccc(F)cc1 | 0% | 1.3µM* | 1% | -3%
Cc1ccc(/C=C/C(=O)Nc2ccc([N+](=O)[O-])cc2)o1 | -10% | 6.3µM* | -19% | -2%
O=C1Nc2ccc(-c3cccc(C(F)(F)F)c3)cc2C(=O)N2CCN(C(=O)c3cccs3)C[C@H]12 | . | 0% | . | .
Cc1ccc(NC(=S)Nc2ccccc2)nc1 | . | 22µM* | . | .
CCN1C(=O)[C@H]2[C@@H](c3ccc(-c4cccc(Cl)c4)c(OC)c3)N3CCC[C@@]3(C(=O)OC)[C@H]2C1=O | -2% | 50µM* | -6% | 3%
Cc1ccc(C)c(C(C)NC(=S)NC2CCCCC2)c1 (stereo unspecified) | -1% | 45µM* | -6% | -1%
SMILES | PTAP TSG101 blk | 12-LOX inh | Eya2 inh | USP2a inh
Cc1ccccc1-c1[nH]nc2ncc(-c3cccc(F)c3)nc12 | . | 46%[176 µM] | . | .
Cc1ccc(-c2csc3ncn(CC(=O)c4cc(C)n(C5CC5)c4C)c(=O)c23)s1 | . | -10% | . | .
O=c1cc(N2CCN(c3cccc(C(F)(F)F)c3)CC2)nc2ccccn12 | . | 4% | . | .
CCCc1cc2c(O)ccc(O)c2c(=O)o1 | . | 35µM* | . | .
CCCCCc1ccc(-c2ccc(C3CCC(CCCCC)CC3)cc2)nc1 (stereo unspecified) | . | -6% | . | .
CCOc1cc(/C=C2/C(=O)ON=C2C)ccc1OCc1ccccc1 | -3% | ? | -8% | 1%
CC(NC(=O)c1sc2cc([N+](=O)[O-])ccc2c1Cl)C(C)(C)C (stereo unspecified) | -2% | 32µM* | -6% | -1%
O=C(NC(=S)NNC(=O)c1cccs1)c1ccccc1 | -2% | ? | -2% | 1%
CCc1nnc(NS(=O)(=O)c2ccc(NC(=S)NC(=O)/C=C/c3ccc([N+](=O)[O-])cc3)cc2)s1 | -5% | ? | 7% | 4%
O=C(O)c1cc(-c2ccc(/C=N/NC(=S)Nc3ccccc3)o2)ccc1Cl | -4% | 28µM* | -5% | 4%
COc1ccc(C2NCCc3c2[nH]c2ccccc32)cc1CSc1nc2ccccc2s1 (stereo unspecified) | -4% | 32µM* | -7% | -15%
C=CCN=c1scc(-c2ccco2)n1/N=C/c1ccc(O)c(O)c1O | -1% | 18µM* | 2% | 0%
CCc1ccc(C(=O)c2cnc3ccc(OC)cc3c2N2CCOCC2)cc1 | . | 28µM* | . | .
COc1ccc(-c2nnc(C(C)OC(=O)c3[nH]c(C)c(C(C)=O)c3C)o2)cc1 (stereo unspecified) | . | 22% | . | .
O=C(c1cnccn1)N1CC(=O)N2[C@@H](CO)[C@H](c3ccc(Br)cc3)[C@@H]2C1 | . | 10µM* | . | .
FC(F)(F)c1ccccc1-c1cncnc1Nc1ccccc1 | . | 25µM* | . | .
Cc1ccc(S(=O)(=O)N/N=C/c2ccc(O)c(O)c2)cc1[N+](=O)[O-] | -1% | 50µM* | 4% | 2%
Cc1cccc(C2C3=C(Nc4[nH]n(-c5ccccc5)c(=O)c42)c2ccccc2C3=O)c1 (stereo unspecified) | -4% | 35µM* | -12% | 2%
N#C/C(=C\c1ccc(N2CCOCC2)o1)c1ccccc1 | 15% | 20µM* | -16% | -1%
COc1ccc(-n2nc3cc(N)c(Br)cc3n2)cc1 | 1% | -8% | -10% | 1%
C/C(=N\NC(N)=S)C1C2C3CC4C5CC(C42)C1C53 (stereo unspecified) | 0% | 18µM* | 1% | 14%
CC/C=C\CCOC(C)=O | . | 8%[176 µM] | . | .
COc1ccccc1NC(=O)Cc1nc(CCl)cs1 | -4% | 40µM* | 3% | 2%
COc1cccc(CN2CC(Oc3ccccc3C(=O)NCc3ccccc3)C2)c1 | . | -1% | . | .
COc1ccc2c(c1)C1=C(CC2)C(c2ccc(C)cc2)NC(=S)N1 (stereo unspecified) | -7% | 40µM* | 7% | -17%
SMILES | PTAP TSG101 blk | 12-LOX inh | Eya2 inh | USP2a inh
CCN(CC)C(=S)SC(c1ccc2ccccc2c1[N+](=O)[O-])S(=O)(=O)c1ccc(C)cc1 (stereo unspecified) | . | -12% | . | .
Cc1ccc(-c2cc(C(=O)NCc3ccco3)c3ccccc3n2)s1 | 0% | 25µM*! | 1% | 0%
NC1=NC[C@H](c2ccccc2)N1CCCCC1CCCCC1 | -1% | ? | 6% | -2%
O=C(Nc1cccc(OC(F)(F)F)c1)c1cc(-c2ccc[nH]2)n[nH]1 | . | 14µM* | . | .
Cc1ccc(NC(=O)NCCSc2ccc(C)cc2)cc1 | 1% | -3% | 1% | -1%
Cc1ccc(C(=O)CSc2cc(C)[nH]c(=O)n2)cc1 | 0% | ? | 2% | -2%
C=CCNC(=O)CC1Nc2c3ccccc3nc(=S)n2C1=O (stereo unspecified) | -2% | 18µM* | 0% | -3%
O=c1oc2ccccc2c2oc3cc(O)c(O)cc3c12 | 0% | 6.3µM* | -9% | -14%
O=C(NCCc1cccc(F)c1)c1ccccn1 | . | 0% | . | .
